Screening results: PubChem, National Center for Advancing Translational Sciences (NCATS)
hERG WT inh – inhibitors of human wildtype KCNH2 potassium channel; activity change, % at 1.84 µM; U2OS, BacMam KCNH2, thallium flux FluxOr; stronger effect = lower value; hit rate 0.37% among 340,000; Q12809; AID 720551;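 active = maximum activity change below -70%; inconclusive = maximum activity change between -70% and -50%; inactive = maximum activity change above -50%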; also: % is scaled to controls: 0 for no effect and ±100 for the full control effect
Target sequence (Q12809 whole entry, looked up): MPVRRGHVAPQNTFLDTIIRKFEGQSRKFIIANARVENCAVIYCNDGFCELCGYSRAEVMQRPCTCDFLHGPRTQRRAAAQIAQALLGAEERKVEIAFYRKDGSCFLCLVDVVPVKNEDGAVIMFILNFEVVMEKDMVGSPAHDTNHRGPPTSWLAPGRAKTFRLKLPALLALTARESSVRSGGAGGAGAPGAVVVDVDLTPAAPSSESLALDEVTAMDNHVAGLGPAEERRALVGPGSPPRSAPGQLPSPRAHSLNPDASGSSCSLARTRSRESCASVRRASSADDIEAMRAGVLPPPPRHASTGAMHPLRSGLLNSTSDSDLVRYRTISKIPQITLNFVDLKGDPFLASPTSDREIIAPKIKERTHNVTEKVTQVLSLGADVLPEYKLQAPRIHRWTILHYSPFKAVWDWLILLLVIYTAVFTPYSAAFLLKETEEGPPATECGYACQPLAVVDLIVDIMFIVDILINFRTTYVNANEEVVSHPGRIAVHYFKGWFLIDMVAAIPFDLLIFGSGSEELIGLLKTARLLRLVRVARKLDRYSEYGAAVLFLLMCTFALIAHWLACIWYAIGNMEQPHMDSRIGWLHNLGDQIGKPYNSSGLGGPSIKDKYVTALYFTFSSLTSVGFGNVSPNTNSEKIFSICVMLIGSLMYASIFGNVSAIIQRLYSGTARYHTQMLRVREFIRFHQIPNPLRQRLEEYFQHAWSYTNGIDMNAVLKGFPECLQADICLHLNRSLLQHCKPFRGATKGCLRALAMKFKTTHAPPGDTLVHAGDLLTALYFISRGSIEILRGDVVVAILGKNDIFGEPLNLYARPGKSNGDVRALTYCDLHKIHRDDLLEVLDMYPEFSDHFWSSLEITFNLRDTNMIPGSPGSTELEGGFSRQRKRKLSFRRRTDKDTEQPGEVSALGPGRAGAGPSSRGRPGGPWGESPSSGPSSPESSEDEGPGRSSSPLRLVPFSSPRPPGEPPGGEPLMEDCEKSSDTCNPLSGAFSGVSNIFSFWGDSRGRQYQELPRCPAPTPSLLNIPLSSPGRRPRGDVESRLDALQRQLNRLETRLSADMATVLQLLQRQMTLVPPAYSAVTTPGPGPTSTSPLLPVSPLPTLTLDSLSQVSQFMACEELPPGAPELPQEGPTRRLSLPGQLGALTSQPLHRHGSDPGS
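U2OS cells transduced with wild-type KCNH2 virus are loaded with FluxOr dye for 45 min, and thallium flux is measured in kinetic reads before and after stimulation buffer. Rate constants are normalized to DMSO controls.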
ASM inhibitor – human S-ASM enzyme inhibition; P17405; placental ASM, HMU-PC fluorogenic substrate, 60 min; Potency, µM (highest dose often 57.5 µM), without a hit: top-dose activity change, negative = inhibition, hits mostly inhibitors; hit rate 0.006% among 340,000; also: potency is read from the fitted curve at half-maximal effect
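Steps: dispense placental human ASM, pin compound, wait 10 min at room temperature, add HMU-PC0 substrate at 9 uM final, incubate 60 min at 37 °C, add stop solution raising pH to 10, read fluorescence.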
KCNH2 3.1 block – blocks the human KCNH2 3.1 channel isoform | U2OS KCNH2 3.1, thallium flux FluxOr; stronger effect = lower value | hit rate 0.95% among 340,000 | activity change, % (tested at about 1.8 µM);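 active = maximum activity change below -70%; inconclusive = maximum activity change from -70% to -50%; inactive = maximum activity change above -50%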;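 also: thallium influx rate constant from kinetic fluorescence after stimulation buffer; % is scaled to controls: 0 for no effect and ±100 for the full control effect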
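Thallium flux read-out: FluxOr dye with Red40 quencher in HBSS/HEPES, 45 min at RT. Rate constants from kinetic reads were normalized to positive and negative DMSO controls. Cells: U2OS virally expressing the 3.1 isoform.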
Apoferritin bind – candidate novel general anesthetic via apoferritin binding. apoferritin/1-aminoanthracene competitive binding, fluorescence. Potency, µM (top dose mostly 77.5 µM), for inactives: top-dose activity change, negative = displacement, actives largely listed as inhibitors. hit rate 0.074% among 350,000; also: potency is read from the fitted curve at half-maximal effect; % is scaled to controls: 0 for no effect and ±100 for the full control effect; nearly all actives have a fitted effect of over 20% in size
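Probe: 1-aminoanthracene (50% saturated, PBS). Protein: horse-spleen apoferritin, 10 uM. Incubation: 10 min, room temperature. Detection: 380 nm excitation, 535 nm emission. Analysis: normalized response, four-parameter Hill.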
mIDH1 inhibitor – blocks human mutant IDH1 R132H enzyme. IDH1-R132H enzyme, NADPH consumption, diaphorase/resazurin fluorescence. Potency, µM (series often up to 76.6 µM), without a hit: top-dose activity change, negative = inhibition, hits mostly inhibitors. hit rate 0.093% among 390,000. AID 602179; also: potency is read from the fitted curve at half-maximal effect; % is scaled to controls: 0 for no effect and ±100 for the full control effect; nearly all actives have a fitted effect of over 65% in size
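IDH1-R132H (0.5 ug/mL) preincubated 30 min with compound, then NADPH (0.016 mM) and alpha-KG (2 mM) added; 80 min at RT, pH 7.5. Remaining NADPH coupled via diaphorase/resazurin to fluorescence (540/590 nm); concentration-response curves normalized to no-enzyme control.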
* hit, by the source's call; ? = inconclusive; . = not tested or not shown; [ ] = remark or other dose. Rows were chosen to be rich in hits. Some 1.2% of all compounds tested hit in one or more screens of this group. Unless noted, calls follow the shape of the dose curve; as a rule, active = well fitted inhibition curve with a large enough effect; inconclusive = small, poorly fitted or top-dose-only effect; inactive = no such curve, though single readings can be large or run the other way.

SMILES | hERG WT inh | ASM inhibitor | KCNH2 3.1 block | Apoferritin bind | mIDH1 inhibitor
CCOC(=O)C1(CCOc2ccccc2)CCN(Cc2ccncc2)CC1 | 10 | 5% | 5 | -9% | 6%
CC1CCCN(C(=O)c2ccc(CSc3nc4ccncc4n3Cc3ccccc3)cc2)C1 (centres undefined) | . | . | . | 74% | 3%
Cc1ccc(S(=O)(=O)C/N=C(/NC(=S)N(c2ccccc2)c2ccccc2)c2ccccc2)cc1 | 9 | -1% | -5 | 14µM* | 1%
CCCNc1ccc(-c2nc(-c3ccncc3)no2)cc1[N+](=O)[O-] | . | . | . | -24% | 4%
O=C(Nc1nc(-c2ccc3c(c2)OCCO3)cs1)c1ccc(Br)o1 | -11 | . | -74* | . | -1%
CSc1nnnn1CCn1nnnc1SC | -243* | 0% | -9 | -4% | 0%
Cc1ccc(NC(=O)C(=O)NCC(c2cccnc2)N2CCN(c3ccccc3F)CC2)cc1Cl (centres undefined) | . | . | . | -23% | -19%
Cc1ccc(N2CC(C(=O)NCc3nnnn3-c3ccc(C)c(C)c3)CC2=O)cc1C (centres undefined) | . | . | . | -7% | -1%
CC(NC(=O)c1ccco1)C(=O)OCC(=O)c1ccc(Cl)s1 (centres undefined) | -224* | 3% | -4 | -19% | 7%
CC(=O)C1=C(O)C(=O)N(c2cc(C(C)(C)C)on2)C1c1ccc(C(C)C)cc1 (centres undefined) | -4 | 15% | -13 | -13% | -4%
COC(=O)c1ccc2c(=O)n(CCCCCC(=O)NCCc3ccccc3)c(=O)[nH]c2c1 | . | . | . | -3% | 11%
C/C(=N/O)c1ccc2c(c1)OCCOCCOc1cc(/C(C)=N/O)ccc1OCCOCCO2 | -42 | -1% | -74* | 7% | 1%
COc1ccc(NC(=O)c2c(NCc3ccc(C)o3)sc3c2CCC(C)C3)cc1 (centres undefined) | . | . | . | -12% | -6%
CCc1ccc2nc(N(CCN(C)C)C(=O)/C=C/c3cccs3)sc2c1 | -43 | -11% | -127* | -7% | 0%
CCOC(=O)N/N=C1/C[C@@H](O)[C@@H](O)[C@@H]2[C@@H]3C(=O)N(C(C)(C)C)C(=O)[C@H]3CC[C@H]12 | . | . | . | -5%[15.3 µM] | .
COc1ccc(N(C)C(=O)C2CCCN2S(=O)(=O)c2cccc3nsnc23)c(OC)c1 (centres undefined) | -208* | 2% | -7 | -11% | -1%
CCc1cccc(C)c1NC(=O)Cn1cc2c(n1)CCCC2 | . | . | . | -6% | -8%
CCCCNCC1C(Oc2ccc(Cl)cc2)C(=O)N1c1ccccc1C (centres undefined) | 5 | 3% | -94* | -11% | -5%
CCN(CC(=O)Nc1ccc(OC(F)F)cc1)C1CCCCC1 | -8 | 6% | -92* | -12% | 12%
COc1ccc(OCC(O)Cn2ccnc2C)cc1 (centres undefined) | 13 | 8% | 6 | -5% | -4%
O=C(c1ccccc1)N1N=C(c2ccccc2)CC1c1ccccc1O (centres undefined) | -16 | -13% | 0 | -18% | 1%
CC1CCCCN1CC(=O)Nc1ccc(Oc2ccccc2)cc1 (centres undefined) | 12 | 2% | -89* | ? | 4%
C=CCn1c(SCC(=O)Nc2ccc(S(N)(=O)=O)cc2)nnc1-c1cnccn1 | -143* | 0% | -12 | -13% | 3%
Cc1ccccc1C(=O)Nc1cccc(NC(=O)c2cccnc2)c1 | -78* | 1% | -12 | -10% | 9%
CC(Nc1cccc(C(=O)NC2CC2)c1)c1nnc(-c2ccccc2)o1 (centres undefined) | 1 | 3% | 7 | . | -7%
SMILES | hERG WT inh | ASM inhibitor | KCNH2 3.1 block | Apoferritin bind | mIDH1 inhibitor
COc1ccc(-c2cc(C3CCN(c4cc(Cl)nc(N)n4)CC3)[nH]n2)cc1 | 2 | ? | -15 | -2% | 1%
O=C(/C=C/c1ccccc1Cl)Nc1nc(-c2cccs2)ns1 | . | . | . | -6% | -1%
Cn1c(SCC(=O)N2CCN(c3ccccc3)CC2)nnc1-c1ccco1 | -77* | 3% | 5 | -9% | 1%
COc1ccc(OC)c(CN2CCN(Cc3ccc(OC)c(OC)c3OC)CC2)c1 | 16 | . | -5 | . | 9%
Cc1ccc(CN2CCN(C3CCN(C(=O)Nc4ccc(C)cc4Cl)CC3)C(=O)C2=O)cc1 | . | . | . | 5% | 0%
O=C(Nc1c(C(=O)N2CCN(c3ccccc3)CC2)oc2ccccc12)c1ccc(Br)o1 | . | . | . | -4% | 0%
COc1ccc(CCNC(=O)CSc2ccc(-c3ccccc3)nn2)cc1OC | -5 | -2% | 1 | -9% | 0%
COc1ccc(N2CCN(CCCn3c(=S)[nH]c4ccccc4c3=O)CC2)cc1 | -118* | 3% | -80* | -9% | 5%
CCn1c(SCC(=O)NCc2ccco2)nnc1-c1cccs1 | 9 | -1% | -74* | -7% | 7%
COc1ccc(-c2[nH]ncc2CN2CCC(C(=O)c3ccc(F)cc3)CC2)cc1 | -34 | 1% | -93* | -18% | 0%
COc1ccc(C(CCNCc2ccccc2)c2ccc(F)cc2)cc1 (centres undefined) | -15 | 0% | -75* | -19% | 3%
CCCCSC1=C(C#N)C(c2ccccc2C)CC(=O)N1 (centres undefined) | -311* | 4% | 5 | -9% | 13%
CC(=O)NC(Cc1ccccc1)C(=O)N1CCN(C(=O)c2cccs2)CC1 (centres undefined) | 5 | 6% | -94* | -6% | 13%
Cc1ccc(CSc2nc(=O)c3c(C)cc(C)nc3n2C2CC2)cc1 | . | . | . | 40% | 6%
Cc1c(S(=O)(=O)NCCc2ccccc2)c(=O)n(C)c(=O)n1C | -100* | 1% | -5 | -9% | 1%
CNC(=S)N(CCc1c(C)[nH]c2ccccc12)Cc1cccnc1 | -133* | 14% | -191* | -7% | -22%
COc1ccccc1CCNC(=O)C(=O)NCC(c1ccco1)S(=O)(=O)c1ccccc1 (centres undefined) | . | . | . | 95% | -2%
O=C(Nc1ccc(N2CCN(C(=O)c3ccc(Cl)cc3)CC2)cc1)c1cc2ccccc2o1 | -117* | -2% | -111* | -7% | -1%
COc1ccc(-c2cn3c(n2)sc2cc(C(=O)NC4CCCc5ccccc54)ccc23)cc1 (centres undefined) | . | . | . | 0% | -4%
Cc1ccc([N+](=O)[O-])c(OCCN2CCC(Cc3ccccc3)CC2)c1 | -4 | -4% | -93* | -20% | -1%
Cc1ccccc1SCC(=O)OCC(=O)Nc1sccc1C(N)=O | 13 | -5% | -74* | -14% | 2%
COCCn1c(=NC(=O)c2ccc3c(c2)OCCO3)sc2cc(C(=O)OC)ccc21 | . | . | . | -12% | -7%
COc1ccc(C(OCC(O)CNC(C)c2ccccc2)c2ccc(OC)cc2)cc1 (centres undefined) | -14 | -3% | -76* | -5% | -16%
COc1ccc(C(=O)c2oc3ccccc3c2NC(=O)c2nc(SC)ncc2Cl)cc1Cl | . | . | . | 5% | -11%
